Hit rate of the full screen: of about 68,000 compounds, about 2,700 (4%) showed an effect of 50% or more. The sample as a whole holds a higher share of strong results than the screen did.

This assay deals with Plasmodium berghei. Description: Screen against P. berghei liver stage (PbLuc), transformed with Luciferase, at 2uM. The class given is functional, HepG2. The following applies: tested at 2 uM.
For `C=c1ccoc1=C1NN=C(CNCC2CCCN2c2cccnn2)O1` (configuration not stated), the INHIBITION is -10.6%.
Take `Cc1nc(CN2C(=O)COC3(CCN(CC4CC4)CC3)C2C)cs1` (configuration not stated): the INHIBITION came out at 35.26%.
With `Cn1ccnc1CN1CCCC(CCCc2ccccn2)(C(N)=O)C1` (configuration not stated), the INHIBITION amounted to -11.32%.
Under `COc1cccc(F)c1C(C)NC(=O)NCc1ccnc(C)n1` (configuration not stated) stands -38.35%.
Under `CNc1cc(C2CCCN(C(=O)c3ccc(=O)[nH]n3)C2)ccn1` (configuration not stated) stands 27.54%.
With `Cc1cccc(NC2CCN(C(=O)Nc3ccccn3)CC2)n1`, the INHIBITION is -7.13%.
Then `Cc1ccc(CNC(=O)Cn2c(=O)c3cccnc3n2C)cc1F`, with 16.93%; and `CCc1c(C)nc2ccccc2c1N1CCC(O)CC1`, with 60.13%.
As for `O=C1OC2(CCN(CC3CCCO3)CC2)CN1CCc1ccccc1` (configuration not stated), the INHIBITION turned out to be -38.59%.
`Cc1csc(N2CCCN(c3cc(C)nc(C)c3C#N)CC2)n1`: the INHIBITION is given as -20.21%.
On to `CC(C)(CNC1CCCN(Cc2ccccc2F)C1)CN1CCOCC1` (configuration not stated), for which the INHIBITION is given as 18.22%.
Consider `O=C1N(c2cccnc2)CCC12CCCN(Cc1ccoc1)C2` (configuration not stated), for which the INHIBITION is 16.39%.
Under `CC(CNCC1(S(C)(=O)=O)CCOCC1)c1ccc(F)cc1` (configuration not stated) stands 29.28%; under `O=C(CC1CCCC1)NCCNCc1cccc2c1OCCO2`, 30.57%.
Consider `CSC1(CNC(=O)NC(C)Cc2cccc(F)c2)CCOCC1` (configuration not stated), for which the INHIBITION was determined as 16.49%.
Then `Cn1ncc2c(=O)[nH]c(CN(Cc3ccco3)C3CC3)nc21`, with 5.09%; and `Cc1cc(-n2nc(C3CC3)nc2-c2csnn2)ccn1`, with -77.53%; and `CC(Cn1cccn1)NC(=O)NCc1cccnc1OC1CCCC1` (configuration not stated), with 39.32%.
Regarding `Cc1cc(C(=O)NCCN2CCC(C)CC2)nn1C(C)(C)C`, the INHIBITION was 10.1%.
Under `CCN(Cc1noc(C2CCC2)n1)C(=O)c1cnc2ccccc2c1` stands 19.53%.
Then `CS(=O)(=O)N1CCOCC12CCN(Cc1ccc(F)cc1)CC2`, with -12.74%; and `Cn1cc(CC(CNC(=O)Nc2cccc(Cl)c2)C(N)=O)cn1` (configuration not stated), with 31.78%; and `Cc1nc2cc(O)nn2c(C)c1CCC(=O)N(C)Cc1ccccc1`, with 37.41%.
As to `CCn1cnnc1CNC(=O)N1CCN(c2nccs2)CC1`, the INHIBITION was 17.31%.
Then `CN1C(=O)C2(CCN(CC3CCC3)C2)c2ccccc21` (configuration not stated), with 19.05%; and `CCn1ccnc1CN(C)c1nc(-c2ccc(Cl)cc2)nc2c1CNC2`, with 5.28%; and `CC(C)c1cc(NC(CO)CO)n2nccc2n1`, with 20.14%.
Under `Cc1ccc(CCNC(=O)NCc2cccc(OC(F)F)c2)cn1` stands -16.71%.
Under `CNS(=O)(=O)Cc1ccc(CNC(=O)c2cccc(C)n2)cc1` stands 65.77%; under `CNC(=O)c1cn[nH]c1C1(C)CCCN(Cc2ccccn2)C1` (configuration not stated), 19.47%; under `CC(C)N(Cc1cccc(Cl)c1)Cc1nnsc1Cl`, 16.72%.
As for `O=C(O)COCC(=O)NC1CC2(CCCCC2)Oc2ccccc21` (configuration not stated), the INHIBITION turned out to be 13.22%.
Then `Cc1cc(C)c(CNC(=O)N2CCN(c3cnccn3)CC2)c(=O)[nH]1`, with 63.95%; and `CCCc1nnc(NC(=O)N2CCCC(NC(C)=O)C2)s1` (configuration not stated), with 52.08%; and `Cc1cccc(-c2ccc(C(=O)NCC3CCOC3)c(=O)[nH]2)c1` (configuration not stated), with 17.39%.
Under `Cc1cc(C)nc(N2CCC(c3cc(CCO)[nH]n3)C2)n1` (configuration not stated) stands -92.86%; under `CN(C)C(=O)c1nc(CN2C(=O)OC[C@@H]2c2ccccc2)no1`, 18.19%; under `Cc1cc(C)n(CC2CCN(CC(O)COc3ccccc3)CC2)n1` (configuration not stated), -1.96%.
Then `Cc1ccccc1CCCN1CCS(=O)(=O)CC1C` (configuration not stated), with -31.95%.
`Cc1cc(-c2cccc(C(=O)O)c2)nc(C2CCN(C(C)C)CC2)n1`: the INHIBITION stood at 24.56%.
Under `Cc1ncc(CNCCO)c2cc(C(=O)c3ccc(Br)cc3)oc12` stands 29.19%; under `CN(C)c1ncccc1CNC(=O)NCC(c1cccs1)N(C)C` (configuration not stated), 31.55%.
Under `CCn1c(C)cc(C(=O)NCc2cccc(S(=O)(=O)NC)c2)c1C` stands 62.01%; under `CC(C)CC(=O)N1CC[C@H]2N(C)CC[C@@]2(C(=O)Nc2ccccc2)CC1`, 11.87%; under `c1cncc(COCC2CN(Cc3ccncc3)Cc3ccnn3C2)c1` (configuration not stated), -34.65%.
Then `O=C1CCC2(CCN(Cc3cscn3)CC2)CN1CCCO`, with -8.8%; and `CN(Cc1nc(COc2ccccc2)no1)CC1Cc2ccccc2O1` (configuration not stated), with 8.03%; and `CN(C)C(C(=O)N1CC(c2ccccn2)C1)c1cccc(F)c1` (configuration not stated), with 12.35%.
For `CN(Cc1cccs1)C1CCC[C@@H]2CN(C(=O)c3cccn3C)C[C@H]12` (some centres not stated), the INHIBITION is recorded as 6.33%.
Turning to `CCc1c(C(=O)N2CCN(C)[C@@H]3CS(=O)(=O)C[C@@H]32)[nH]c2ccccc12`, the INHIBITION amounted to 65.3%.
Then `CCN1CCN(Cc2coc(-c3cccc(F)c3)n2)CC1`, with 23.92%; and `COc1ccc(Cl)cc1-n1nc(C2CCCC2)nc1Cn1cnnn1`, with 31.51%.
Under `Cc1cnn(CC2CCCN2C(=O)CCc2ccc3c(c2)OCO3)c1` (configuration not stated) stands -26.45%; under `Cc1noc2nc(C3CCCN(Cc4ccncc4)C3)cc(C(F)F)c12` (configuration not stated), 63.66%.
`Cc1c(NC(=O)NC2CCOCC2)cccc1C(=O)N1CCCC1`: the INHIBITION was found to be 48.39%.
Under `CCc1nc(-c2noc3ccc(C(=O)NCCN(C)C)cc23)co1` stands -18.52%; under `CCNC(=O)C(C)NC(=O)Nc1ccccc1Cl` (configuration not stated), 12.43%.
Then `O=C(c1ccc(-n2cnnc2)cc1)N1CCCC(n2ccnc2)C1` (configuration not stated), with 56.02%; and `CC(C)C(=O)N1CCC(CNc2nc(C(C)C)nc3c2cnn3C)CC1`, with 19.12%; and `CCc1ccc(C(=O)NCCNc2ncccn2)cc1`, with 56.02%.
Then `COc1ccc2c(c1)C1(CCN(Cc3cnn(C)c3)CC1)N(C)CC2`, with 21.14%.
For the molecule `CC(C)(C)CC(=O)N[C@@H]1CO[C@H](CNC(=O)c2ccncc2)[C@H]1O`, the INHIBITION is given as 17.9%.
Under `Cc1nnc2n1CCN(C(=O)c1cnc3c(cnn3CC(C)C)c1)C2` stands 56.89%.
Then `CC(=O)NCC(=O)N1CCCC2(CCC(=O)N(CCc3c[nH]cn3)C2)C1` (configuration not stated), with -53.74%.
Regarding `Nc1nnc(CCNc2ncnc3c2CCN(C(=O)C2CC2)C3)s1`, the INHIBITION is reported as 11.9%.
For `Cn1cnc2c1CCN(c1ccnc(-c3ccccc3)n1)C2`, the INHIBITION worked out at 56.33%.
Under `CCCc1cnc(C)nc1N1CCC(Cc2cccc(C(N)=O)c2)C1` (configuration not stated) stands -9.75%.

The record behind these values is ChEMBL document CHEMBL4513216, “Probing the Open Global Health Chemical Diversity Library for Multistage-Active Starting Points for Next-Generation Antimalarials” (ACS Infect Dis, 2020).
